Positions count from the first letter of the chain named.

What all share (test): PBM; 200 nM protein, PBS
Conditions in all cases: dsDNA, one strand shown

Experiment [1] concerns the target HOXB9 (Homo sapiens, UniProt P17482 171-250, T197M).
Experiment [2] concerns the target HOXC9 (Homo sapiens, UniProt P31274 178-260, K195R).
Experiment [3] addresses HOXA7 (Homo sapiens, UniProt P31268 116-202).
The target in experiment [4] is HOXC10 (Homo sapiens, UniProt Q9NYD6 254-340).
Experiment [5] deals with ALX4 (Homo sapiens, UniProt Q9H161 200-286).
Experiment [6] concerns the target T1, PAX4 (Homo sapiens, UniProt O43316 9-242, R200K).
T1 sequence: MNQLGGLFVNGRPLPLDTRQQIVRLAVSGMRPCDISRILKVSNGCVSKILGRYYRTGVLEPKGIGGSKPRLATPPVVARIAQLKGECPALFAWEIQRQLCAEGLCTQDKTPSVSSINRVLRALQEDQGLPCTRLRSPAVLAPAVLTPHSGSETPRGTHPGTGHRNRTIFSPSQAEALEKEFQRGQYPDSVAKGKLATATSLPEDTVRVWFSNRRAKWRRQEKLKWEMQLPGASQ

Experiment [7] has as its target PRRX1 (Homo sapiens, UniProt P54821 80-166, F113S).
For experiment [8], the target named is T2, PAX4 (Homo sapiens, UniProt O43316 9-242).
T2 sequence: T1 sequence with K192R

Experiment [9] deals with HOXB6 (Homo sapiens, UniProt P17509 132-218, K202E).
The target in experiment [10] is ALX4 (Homo sapiens, UniProt Q9H161 200-286, Q225E).
The target of experiment [11] is HOXA4 (Homo sapiens, UniProt Q00056 201-287, R217L).
In experiment [12] the target is HOXB4 (Homo sapiens, UniProt P17483 148-234, V174I).
In experiment [13] the target is ALX1 (Homo sapiens, UniProt Q15699 118-204, L144V).
The target of experiment [14] is ALX3 (Homo sapiens, UniProt O95076 139-225, N203Q).
The target in experiment [15] is HOXD13 (Homo sapiens, UniProt P35453 263-343, T313R).
In experiment [16] the target is T3, PAX4 (Homo sapiens, UniProt O43316 9-242, R200Q).
T3 sequence: T1 sequence with K192Q

Experiment [17] deals with SHOX (Homo sapiens, UniProt O15266 103-189, R173C).
Experiment [18] deals with HOXC9 (Homo sapiens, UniProt P31274 178-260, R193K).
In experiment [19] the target is ALX1 (Homo sapiens, UniProt Q15699 118-204, L144R).
The target in experiment [20] is T4, PAX4 (Homo sapiens, UniProt O43316 9-242, F177V).
T4 sequence: T1 sequence with F169V, K192R

Experiment [21] concerns the target HOXC10 (Homo sapiens, UniProt Q9NYD6 254-340, K271E).
In experiment [22] the target is ALX3 (Homo sapiens, UniProt O95076 139-225).
Experiment [23] concerns the target T5, PAX4 (Homo sapiens, UniProt O43316 9-242, F177Y).
T5 sequence: T1 sequence with F169Y, K192R

Experiment [24] concerns the target HESX1 (Homo sapiens, UniProt Q9UBX0 95-180, R109Q).
For experiment [25], the target named is ALX3 (Homo sapiens, UniProt O95076 139-225, L168Q).
Experiment [26] has as its target HESX1 (Homo sapiens, UniProt Q9UBX0 95-180, P111T).
The target in experiment [27] is HOXB9 (Homo sapiens, UniProt P17482 171-250, R186Q).
Experiment [28] has as its target HOXC9 (Homo sapiens, UniProt P31274 178-260, R222W).
The target of experiment [29] is ALX3 (Homo sapiens, UniProt O95076 139-225, L168V).
For experiment [30], the target named is HESX1 (Homo sapiens, UniProt Q9UBX0 95-180, F115L).
Experiment [31] concerns the target VAX1 (Homo sapiens, UniProt Q5SQQ9 86-172, T142I).
Experiment [32] concerns the target T6, PAX4 (Homo sapiens, UniProt O43316 9-242, R227W).
T6 sequence: T1 sequence with K192R, R219W

In experiment [33] the target is HOXA7 (Homo sapiens, UniProt P31268 116-202, W177C).
For experiment [34], the target named is HOXA4 (Homo sapiens, UniProt Q00056 201-287, W262F).
Experiment [35] has as its target ALX3 (Homo sapiens, UniProt O95076 139-225, N203S).
Experiment [36] addresses PRRX1 (Homo sapiens, UniProt P54821 80-166).
The target of experiment [37] is HOXB6 (Homo sapiens, UniProt P17509 132-218).
Experiment [38] has as its target T7, VENTX (Homo sapiens, UniProt O95231 78-163, R121Q).
T7 sequence: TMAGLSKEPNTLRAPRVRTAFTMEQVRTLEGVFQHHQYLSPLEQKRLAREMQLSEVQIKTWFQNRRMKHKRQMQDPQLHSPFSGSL

The target in experiment [39] is T8, VENTX (Homo sapiens, UniProt O95231 78-163, Y115F).
T8 sequence: T7 sequence with Y38F, Q44R

The target of experiment [40] is T9, VENTX (Homo sapiens, UniProt O95231 78-163).
T9 sequence: T7 sequence with Q44R

In experiment [41] the target is VAX1 (Homo sapiens, UniProt Q5SQQ9 86-172).
Experiment [42] has as its target VAX1 (Homo sapiens, UniProt Q5SQQ9 86-172, K157R).
For experiment [43], the target named is HOXB9 (Homo sapiens, UniProt P17482 171-250).
For experiment [44], the target named is HOXC9 (Homo sapiens, UniProt P31274 178-260).
For experiment [45], the target named is T10, NKX2-6 (Homo sapiens, UniProt A6NCS4 118-204).
T10 sequence: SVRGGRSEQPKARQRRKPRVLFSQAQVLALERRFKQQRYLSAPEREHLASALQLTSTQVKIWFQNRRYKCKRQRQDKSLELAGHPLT

Chain of HOXC9 (Homo sapiens, UniProt P31274 178-260, R222W) (P31274 178-260 R222W): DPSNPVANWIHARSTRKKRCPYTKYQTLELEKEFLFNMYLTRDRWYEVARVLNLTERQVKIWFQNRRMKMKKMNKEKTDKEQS
Chain of HOXC9 (Homo sapiens, UniProt P31274 178-260, R193K) (P31274 178-260 R193K): as the sequence (P31274 178-260 R222W) above, with R16K, W45R counted along it
Chain of HOXC10 (Homo sapiens, UniProt Q9NYD6 254-340, K271E) (Q9NYD6 254-340 K271E): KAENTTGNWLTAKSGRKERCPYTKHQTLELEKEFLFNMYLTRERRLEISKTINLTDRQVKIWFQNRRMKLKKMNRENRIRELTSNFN
Chain of HOXA7 (Homo sapiens, UniProt P31268 116-202) (P31268 116-202): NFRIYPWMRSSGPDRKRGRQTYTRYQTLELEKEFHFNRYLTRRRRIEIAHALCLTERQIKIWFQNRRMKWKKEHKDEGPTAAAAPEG
Chain of HOXA7 (Homo sapiens, UniProt P31268 116-202, W177C) (P31268 116-202 W177C): as the sequence (P31268 116-202) above, with W62C counted along it
Chain of VAX1 (Homo sapiens, UniProt Q5SQQ9 86-172, T142I) (Q5SQQ9 86-172 T142I): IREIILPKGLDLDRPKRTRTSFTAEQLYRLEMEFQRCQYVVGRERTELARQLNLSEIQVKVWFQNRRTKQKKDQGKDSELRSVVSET
Chain of HOXB6 (Homo sapiens, UniProt P17509 132-218, K202E) (P17509 132-218 K202E): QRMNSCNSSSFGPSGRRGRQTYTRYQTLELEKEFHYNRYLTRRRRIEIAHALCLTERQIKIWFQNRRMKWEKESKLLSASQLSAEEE
Chain of HOXB9 (Homo sapiens, UniProt P17482 171-250, R186Q) (P17482 171-250 R186Q): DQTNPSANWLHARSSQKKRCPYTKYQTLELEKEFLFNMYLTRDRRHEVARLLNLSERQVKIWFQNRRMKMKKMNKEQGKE
Chain of HOXB6 (Homo sapiens, UniProt P17509 132-218) (P17509 132-218): as the sequence (P17509 132-218 K202E) above, with E71K counted along it
Chain of HOXC9 (Homo sapiens, UniProt P31274 178-260, K195R) (P31274 178-260 K195R): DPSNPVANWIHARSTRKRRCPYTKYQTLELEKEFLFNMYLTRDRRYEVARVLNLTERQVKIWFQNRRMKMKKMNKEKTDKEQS
Chain of HOXB9 (Homo sapiens, UniProt P17482 171-250, T197M) (P17482 171-250 T197M): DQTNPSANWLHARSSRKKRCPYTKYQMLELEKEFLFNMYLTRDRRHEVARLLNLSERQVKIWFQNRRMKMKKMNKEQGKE
Chain of VAX1 (Homo sapiens, UniProt Q5SQQ9 86-172, K157R) (Q5SQQ9 86-172 K157R): as the sequence (Q5SQQ9 86-172 T142I) above, with I57T, K72R counted along it
Chain of SHOX (O15266 103-189 R173C): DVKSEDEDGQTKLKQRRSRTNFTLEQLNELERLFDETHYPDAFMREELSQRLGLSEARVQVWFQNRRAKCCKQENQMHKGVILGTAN
Chain of HOXD13 (P35453 263-343 T313R): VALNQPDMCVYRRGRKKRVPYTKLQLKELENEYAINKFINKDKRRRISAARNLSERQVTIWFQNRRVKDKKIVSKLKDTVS
Chain of ALX3 (Homo sapiens, UniProt O95076 139-225, N203S) (O95076 139-225 N203S): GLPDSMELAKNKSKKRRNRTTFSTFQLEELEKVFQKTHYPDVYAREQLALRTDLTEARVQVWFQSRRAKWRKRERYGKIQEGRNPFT
Chain of ALX1 (Homo sapiens, UniProt Q15699 118-204, L144V) (Q15699 118-204 L144V): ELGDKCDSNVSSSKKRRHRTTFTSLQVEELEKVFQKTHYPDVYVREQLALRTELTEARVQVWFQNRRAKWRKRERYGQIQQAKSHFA
Chain of ALX4 (Homo sapiens, UniProt Q9H161 200-286) (Q9H161 200-286): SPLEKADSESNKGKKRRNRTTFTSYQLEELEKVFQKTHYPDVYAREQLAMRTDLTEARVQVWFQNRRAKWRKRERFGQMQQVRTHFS
Chain of ALX3 (Homo sapiens, UniProt O95076 139-225) (O95076 139-225): as the sequence (O95076 139-225 N203S) above, with S65N counted along it
Chain of HOXC9 (Homo sapiens, UniProt P31274 178-260) (P31274 178-260): as the sequence (P31274 178-260 R222W) above, with W45R counted along it
Chain of HOXB9 (Homo sapiens, UniProt P17482 171-250) (P17482 171-250): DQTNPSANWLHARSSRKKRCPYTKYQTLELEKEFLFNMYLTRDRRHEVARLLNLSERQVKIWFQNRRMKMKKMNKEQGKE
Chain of HESX1 (Homo sapiens, UniProt Q9UBX0 95-180, R109Q) (Q9UBX0 95-180 R109Q): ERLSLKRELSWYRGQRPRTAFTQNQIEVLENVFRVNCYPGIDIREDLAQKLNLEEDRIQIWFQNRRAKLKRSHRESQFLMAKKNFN
Chain of ALX4 (Homo sapiens, UniProt Q9H161 200-286, Q225E) (Q9H161 200-286 Q225E): as the sequence (Q9H161 200-286) above, with Q26E counted along it
Chain of HESX1 (Homo sapiens, UniProt Q9UBX0 95-180, F115L) (Q9UBX0 95-180 F115L): as the sequence (Q9UBX0 95-180 R109Q) above, with Q15R, F21L counted along it
Chain of ALX3 (Homo sapiens, UniProt O95076 139-225, L168V) (O95076 139-225 L168V): as the sequence (O95076 139-225 N203S) above, with L30V, S65N counted along it
Chain of HESX1 (Homo sapiens, UniProt Q9UBX0 95-180, P111T) (Q9UBX0 95-180 P111T): as the sequence (Q9UBX0 95-180 R109Q) above, with Q15R, P17T counted along it
Chain of ALX3 (Homo sapiens, UniProt O95076 139-225, L168Q) (O95076 139-225 L168Q): as the sequence (O95076 139-225 N203S) above, with L30Q, S65N counted along it
Chain of PRRX1 (Homo sapiens, UniProt P54821 80-166, F113S) (P54821 80-166 F113S): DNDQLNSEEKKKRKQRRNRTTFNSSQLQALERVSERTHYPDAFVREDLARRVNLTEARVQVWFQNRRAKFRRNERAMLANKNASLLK
Chain of HOXC10 (Homo sapiens, UniProt Q9NYD6 254-340) (Q9NYD6 254-340): as the sequence (Q9NYD6 254-340 K271E) above, with E18K counted along it
Chain of HOXA4 (Homo sapiens, UniProt Q00056 201-287, W262F) (Q00056 201-287 W262F): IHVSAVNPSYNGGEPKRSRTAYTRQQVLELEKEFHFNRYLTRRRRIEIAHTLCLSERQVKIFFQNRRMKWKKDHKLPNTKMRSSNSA
Chain of VAX1 (Homo sapiens, UniProt Q5SQQ9 86-172) (Q5SQQ9 86-172): as the sequence (Q5SQQ9 86-172 T142I) above, with I57T counted along it
Chain of HOXA4 (Homo sapiens, UniProt Q00056 201-287, R217L) (Q00056 201-287 R217L): as the sequence (Q00056 201-287 W262F) above, with R17L, F62W counted along it
Chain of HOXB4 (P17483 148-234 V174I): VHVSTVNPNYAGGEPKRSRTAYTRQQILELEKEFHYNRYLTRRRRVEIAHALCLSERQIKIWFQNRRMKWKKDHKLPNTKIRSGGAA
Chain of ALX1 (Homo sapiens, UniProt Q15699 118-204, L144R) (Q15699 118-204 L144R): as the sequence (Q15699 118-204 L144V) above, with V27R counted along it
Chain of PRRX1 (Homo sapiens, UniProt P54821 80-166) (P54821 80-166): as the sequence (P54821 80-166 F113S) above, with S34F counted along it
Chain of ALX3 (Homo sapiens, UniProt O95076 139-225, N203Q) (O95076 139-225 N203Q): as the sequence (O95076 139-225 N203S) above, with S65Q counted along it

On to ATTAATAA, for which the binding signal in [1] was 10.1 upbm affinity estimate (log intensity, higher = more binding, comparable within an allelic series); in experiment [2] it was 12.6 upbm affinity estimate (log intensity, higher = more binding, comparable within an allelic series); in experiment [3], 11.2 upbm affinity estimate (log intensity, higher = more binding, comparable within an allelic series); in experiment [4] it was 12.2 upbm affinity estimate (log intensity, higher = more binding, comparable within an allelic series); in experiment [5], 13.5 upbm affinity estimate (log intensity, higher = more binding, comparable within an allelic series); in [6], 11.7 upbm affinity estimate (log intensity, higher = more binding, comparable within an allelic series). Moreover, the binding signal was 11.2 upbm affinity estimate (log intensity, higher = more binding, comparable within an allelic series) in experiment [7]; 12.1 upbm affinity estimate (log intensity, higher = more binding, comparable within an allelic series) in experiment [8]; 10.1 upbm affinity estimate (log intensity, higher = more binding, comparable within an allelic series) in experiment [9]; 12.8 upbm affinity estimate (log intensity, higher = more binding, comparable within an allelic series) in experiment [10]; 12 upbm affinity estimate (log intensity, higher = more binding, comparable within an allelic series) in experiment [11]; 13.6 upbm affinity estimate (log intensity, higher = more binding, comparable within an allelic series) in experiment [12]. For the same sequence, the binding signal was 11.4 upbm affinity estimate (log intensity, higher = more binding, comparable within an allelic series) in experiment [13]; 8.66 upbm affinity estimate (log intensity, higher = more binding, comparable within an allelic series) in [14]; 10.8 upbm affinity estimate (log intensity, higher = more binding, comparable within an allelic series) in experiment [15]; 11.9 upbm affinity estimate (log intensity, higher = more binding, comparable within an allelic series) in experiment [16]; 9.26 upbm affinity estimate (log intensity, higher = more binding, comparable within an allelic series) in experiment [17]; 12.5 upbm affinity estimate (log intensity, higher = more binding, comparable within an allelic series) in experiment [18]. Besides, the binding signal was 11.2 upbm affinity estimate (log intensity, higher = more binding, comparable within an allelic series) in experiment [19]; 10.7 upbm affinity estimate (log intensity, higher = more binding, comparable within an allelic series) in experiment [20]; 11.8 upbm affinity estimate (log intensity, higher = more binding, comparable within an allelic series) in experiment [21]; 12.2 upbm affinity estimate (log intensity, higher = more binding, comparable within an allelic series) in [22]; 11 upbm affinity estimate (log intensity, higher = more binding, comparable within an allelic series) in experiment [23]; 8.97 upbm affinity estimate (log intensity, higher = more binding, comparable within an allelic series) in [24]. For the same sequence, the binding signal is 10.2 upbm affinity estimate (log intensity, higher = more binding, comparable within an allelic series) in experiment [25]; 10.2 upbm affinity estimate (log intensity, higher = more binding, comparable within an allelic series) in experiment [26]; 11.4 upbm affinity estimate (log intensity, higher = more binding, comparable within an allelic series) in experiment [27]; 11.2 upbm affinity estimate (log intensity, higher = more binding, comparable within an allelic series) in experiment [28]; 9.99 upbm affinity estimate (log intensity, higher = more binding, comparable within an allelic series) in experiment [29]; 8.16 upbm affinity estimate (log intensity, higher = more binding, comparable within an allelic series) in experiment [30]. Moreover, the binding signal was 12.3 upbm affinity estimate (log intensity, higher = more binding, comparable within an allelic series) in experiment [31]; 11 upbm affinity estimate (log intensity, higher = more binding, comparable within an allelic series) in [32]; 9.01 upbm affinity estimate (log intensity, higher = more binding, comparable within an allelic series) in [33]; 11.4 upbm affinity estimate (log intensity, higher = more binding, comparable within an allelic series) in experiment [34]; 8.71 upbm affinity estimate (log intensity, higher = more binding, comparable within an allelic series) in experiment [35]; 13.2 upbm affinity estimate (log intensity, higher = more binding, comparable within an allelic series) in experiment [36]. In addition, in experiment [37], the binding signal is 11.7 upbm affinity estimate (log intensity, higher = more binding, comparable within an allelic series).

With ACCGTTTA, the binding signal in [38] was 10.1 upbm affinity estimate (log intensity, higher = more binding, comparable within an allelic series); in experiment [39], 10.1 upbm affinity estimate (log intensity, higher = more binding, comparable within an allelic series); in experiment [8], 10.4 upbm affinity estimate (log intensity, higher = more binding, comparable within an allelic series).

For the sequence GCGCGAAC, the binding signal in experiment [38] is 8.01 upbm affinity estimate (log intensity, higher = more binding, comparable within an allelic series); in experiment [40], 8 upbm affinity estimate (log intensity, higher = more binding, comparable within an allelic series); in experiment [39], 8.06 upbm affinity estimate (log intensity, higher = more binding, comparable within an allelic series); in experiment [41], 7.03 upbm affinity estimate (log intensity, higher = more binding, comparable within an allelic series); in experiment [31], 7.1 upbm affinity estimate (log intensity, higher = more binding, comparable within an allelic series); in experiment [42] it was 7.1 upbm affinity estimate (log intensity, higher = more binding, comparable within an allelic series).

As to GACATTAA, the binding signal in [1] was 10 upbm affinity estimate (log intensity, higher = more binding, comparable within an allelic series); in experiment [2] it was 12.6 upbm affinity estimate (log intensity, higher = more binding, comparable within an allelic series); in experiment [3] it was 11.2 upbm affinity estimate (log intensity, higher = more binding, comparable within an allelic series); in experiment [9], 10 upbm affinity estimate (log intensity, higher = more binding, comparable within an allelic series); in [43], 11.8 upbm affinity estimate (log intensity, higher = more binding, comparable within an allelic series); in [44], 12.6 upbm affinity estimate (log intensity, higher = more binding, comparable within an allelic series). Also, the binding signal in experiment [18] was 12.5 upbm affinity estimate (log intensity, higher = more binding, comparable within an allelic series); in [21], 11.9 upbm affinity estimate (log intensity, higher = more binding, comparable within an allelic series); in experiment [27], 11.6 upbm affinity estimate (log intensity, higher = more binding, comparable within an allelic series); in experiment [28] it was 10.9 upbm affinity estimate (log intensity, higher = more binding, comparable within an allelic series); in [33], 8.93 upbm affinity estimate (log intensity, higher = more binding, comparable within an allelic series); in [37], 11.7 upbm affinity estimate (log intensity, higher = more binding, comparable within an allelic series).

ACGATTAT: the binding signal in [38] was 10.5 upbm affinity estimate (log intensity, higher = more binding, comparable within an allelic series); in [45], 10.7 upbm affinity estimate (log intensity, higher = more binding, comparable within an allelic series).

For the origin of these results see article PMC11006913.
